Compounds with a hit are over-represented: about 1.8% of the library has one in this group of screens.
PAD4 inh: human PAD4 inhibitors, primary screen, biochemical, fluorescence polarization, 1536-well format; Protein-arginine deiminase type-4 (Homo sapiens), Q9UM07; recombinant PAD4, RCA probe fluorescence polarization; inhibition, % at 6.36 µM; 330,000 tested, 0.41% active;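 active = percent inhibition above a cutoff equal to the mean of all tested compounds plus 3 SD, cut at about 15% in these data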;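 also: 0% = PAD4 with RCA probe and DMSO and 100% = probe without PAD4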
Target sequence (Q9UM07 whole entry, looked up): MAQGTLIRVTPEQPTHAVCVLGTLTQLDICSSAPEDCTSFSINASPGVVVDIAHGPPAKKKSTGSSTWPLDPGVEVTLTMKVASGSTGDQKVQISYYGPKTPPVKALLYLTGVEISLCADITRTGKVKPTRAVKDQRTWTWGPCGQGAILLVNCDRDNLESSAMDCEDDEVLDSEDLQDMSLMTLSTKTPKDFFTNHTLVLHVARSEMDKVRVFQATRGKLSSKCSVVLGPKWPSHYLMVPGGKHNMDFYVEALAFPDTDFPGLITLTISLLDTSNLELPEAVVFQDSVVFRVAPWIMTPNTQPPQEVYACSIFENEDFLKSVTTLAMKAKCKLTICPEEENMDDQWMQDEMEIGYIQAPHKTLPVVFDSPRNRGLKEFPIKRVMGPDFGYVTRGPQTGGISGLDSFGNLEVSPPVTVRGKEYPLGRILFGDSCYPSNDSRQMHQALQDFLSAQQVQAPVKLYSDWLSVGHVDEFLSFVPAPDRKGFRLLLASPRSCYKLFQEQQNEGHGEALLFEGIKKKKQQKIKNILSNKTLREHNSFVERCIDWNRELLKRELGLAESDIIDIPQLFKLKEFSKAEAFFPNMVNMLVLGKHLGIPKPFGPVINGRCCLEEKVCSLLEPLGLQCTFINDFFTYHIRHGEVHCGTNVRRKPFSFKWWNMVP
PME-1 inh: PME-1 inhibitors via competitive probe labeling, primary screen, biochemical, fluorescence polarization, FP-Rh probe, HTS | recombinant PME-1 | inhibition, % at 5.9 µM | 320,000 tested, 0.53% active | AID 2130, 2009;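 active = inhibition above the campaign mean of all compounds plus 3 SD, cut at about 26% in these data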;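 also: competitive labeling of PME-1 active site by serine hydrolase directed probe; 0% = PME-1 with DMSO and 100% = wells lacking PME-1 enzyme; inhibitors block probe labeling so polarization falls and inhibition rises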
LYPLA2 counter: LYPLA2 inhibitors, primary screen, counter-screen for PME1 inhibitor project, biochemical, fluorescence polarization, FP-Rh probe ABPP | Acyl-protein thioesterase 2 (Homo sapiens), O95372 | recombinant LYPLA2 | inhibition, % at 5.9 µM | 320,000 tested, 0.38% active | AID 2177, 2009;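 active = inhibition above the screen-wide mean plus 3 SD, limit set per campaign, cut at about 26% in these data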;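 also: 0% = LYPLA2 with DMSO and 100% = wells lacking LYPLA2 enzyme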
Fam108B inh: mouse Fam108B serine hydrolase inhibitors, primary screen, counter-screen for RBBP9 inhibitor project, biochemical, fluorescence polarization. 300,000 tested, 0.33% active. inhibition, % at 9.51 µM. recombinant Fam108B, FP-Rh probe fluorescence polarization. AID 1947, 2009;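 active = inhibition above the screen mean inhibition plus 3 SD, computed separately per campaign, cut at about 18% in these data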;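 also: inhibitors lower polarization as less probe binds the enzyme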
GSTO1 inh: inhibitors of recombinant GSTO1, primary screen, counter-screen for RBBP9 inhibitor project, biochemical, fluorescence polarization. Glutathione S-transferase omega-1 (Homo sapiens), P78417. activity-based probe fluorescence polarization. inhibition, % at 5.96 µM. 300,000 tested, 1.1% active;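 active = inhibition above the campaign mean inhibition plus 3 SD, cut at about 35% in these data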;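 also: 0% = GSTO1-1 with DMSO and 100% = wells lacking GSTO1-1 enzyme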
LYPLA1 counter: LYPLA1 inhibitors, primary screen, counter-screen for PME1 inhibitor project, biochemical, fluorescence polarization, FP-Rh probe ABPP. recombinant LYPLA1. inhibition, % at 5.9 µM. 320,000 tested, 0.16% active;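 active = inhibition above the mean of all tested compounds plus 3 SD, set per campaign, cut at about 14% in these data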;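 also: inhibitors block serine hydrolase probe labeling of LYPLA1 so polarization falls; 0% = enzyme with DMSO and 100% = wells lacking LYPLA1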
Fam108b confirm: mouse Fam108b serine hydrolase inhibitors, confirmation, counter-screen for RBBP9 inhibitor project, biochemical, fluorescence polarization, triplicate. shares compounds with Fam108B inh. inhibition, % at 9.51 µM. recombinant Fam108b, FP-Rh probe fluorescence polarization. 930 tested, 44% active;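 active = inhibition above a limit from the primary screen, the mean over all compounds plus 3 SD, cut at about 19% in these data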;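 also: 0% = median of active Fam108b wells and 100% = catalytically dead S170A mutant; inhibitors free the probe so polarization falls as inhibition rises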
Fam108b ABPP HTS: inhibition of mouse Fam108b by HTS hits, late-stage follow-up, biochemical, gel-based ABPP, soluble recombinant form; 260 tested, 44% active; shares compounds with Fam108B inh; inhibition, % at 20 µM; AID 588649, 2011; fluorophosphonate probe; in the data active = inhibition above about 40%
* hit, by the source's call; . = no result shown.

SMILES	PAD4 inh	PME-1 inh	LYPLA2 counter	Fam108B inh	GSTO1 inh	LYPLA1 counter	Fam108b confirm	others
Cc1ccc(S(=O)(=O)N=C2C=C(Sc3ncn[nH]3)C(=O)c3ccccc32)c(C)c1	.	.	.	.	.	.	.	Fam108b ABPP HTS=95*
C[C@]12CC[C@@H]3c4ccc(O)cc4CC[C@H]3[C@@H]1CC[C@@H]2O	-5	0	5	-3	2	2	.
Cc1noc(C)c1C(=O)NCc1ccccc1Br	-2	-1	13	7	5	-1	.
CC(=O)c1cccc(Nc2nc(-c3cccc([N+](=O)[O-])c3)cs2)c1	3	4	-10	1	-3	-8	.
CCOC(=O)CSc1nc2c(sc(=S)n2-c2ccccc2OC)c(=O)n1Cc1ccco1	-4	26	-4	19*	-1	-3	7
CCc1ccc(S(=O)(=O)/N=C2\C=CC(=O)c3ccccc32)cc1	4	12	-12	24*	67*	-17	21*
CCc1noc(C)c1C(=O)OCC(=O)NC(=O)c1ccccc1OC	1	4	2	-2	3	0	.
COc1ccc(C(C)(C)C)cc1NC(=O)C1C2C=CC(C2)C1C(=O)O (centres undefined)	-3	-1	3	-5	11	1	.
O=C(NN=C1CCN(Cc2ccccc2)CC1)c1cc2ccccc2cc1O	-3	29*	2	34*	16	-6	-3
COc1ccc(/C=N/NC(=O)c2ccc(F)cc2)cc1CN1CCc2cc(OC)c(OC)cc2C1C (centres undefined)	-2	0	-14	-10	4	-8	.
COCC(=O)N(Cc1cc2ccc(C)cc2[nH]c1=O)c1ccc(OC)cc1	0	-1	2	1	3	-2	.
CCOC(=O)/C(=N\Nc1ccc(OC)cc1)c1csc(Nc2ccccc2)n1	4	11	3	23*	6	-10	10
Cc1c(OCC(=O)N2CCC[C@@H]2C(=O)O)ccc2c3c(c(=O)oc12)CCC3	-1	4	6	2	2	1	.
COc1cc(/C=C2\CC/C(=C\c3cc(OC)c(OC)c(OC)c3)C2=O)cc(OC)c1OC	-3	-8	-2	-3	0	-1	.
Cc1c(NC(=O)Nc2ccc(Cl)c(Cl)c2)sc(=S)n1C	1	30*	11	32*	-11	-7	25*
Nc1ccc(C(=O)N/N=C\c2cc(N=Nc3cccc4ccccc34)ccc2O)cc1	3	40*	7	21*	6	-5	18
CC(=O)Nc1ccc(NC2=CC(=NS(=O)(=O)c3cccs3)c3ccccc3C2=O)cc1	.	.	.	.	.	.	.	Fam108b ABPP HTS=20
O=[N+]([O-])c1cc(Cl)cc(/C=N/Nc2nc3ccccc3s2)c1O	-4	20	4	33*	14	5	9
O=C(CNc1cccc2ccccc12)N/N=C/c1ccccn1	-3	13	10	0	23	2	.
c1ccc2c(c1)nnn2-c1ncnc2sc3c(c12)CCCC3	-3	1	0	0	-4	-5	.
Cn1c(O)c(C2=c3ccccc3=NC2=O)[nH]c1=S	-5	4	14	0	0	3	.
CCc1c(C(=O)Nc2ccc(OC)c(Cl)c2)[nH]c(C)c1C(C)=O	-3	-4	-7	19*	-14	-14	39*	Fam108b ABPP HTS=0
O=C(CNc1cccc2ccccc12)N/N=C/c1cccc(Oc2ccccc2)c1	-5	36*	-4	33*	-8	-20	13
CCOCc1cnc(C)nc1NCC(=O)c1c(C)[nH]c2ccccc12	2	-2	-2	57*	8	3	5
NNc1nc2c(-c3ccc(Cl)cc3)nnn2c2ccccc12	-6	-16	-10	55*	-6	-11	65*	Fam108b ABPP HTS=0
SMILES	PAD4 inh	PME-1 inh	LYPLA2 counter	Fam108B inh	GSTO1 inh	LYPLA1 counter	Fam108b confirm	others
Cc1cc(C(=O)CSc2ncccn2)c(C)n1Cc1ccco1	-2	-1	2	19*	5	1	5
C/C(=N\Nc1ccc(S(=O)(=O)Nc2ccccc2)cc1[N+](=O)[O-])c1ccncc1	-1	9	2	2	7	0	.
O=C(Nc1cccc(Cl)c1)c1cc(N=Nc2ccc([N+](=O)[O-])cc2Cl)ccc1O	4	22	-12	26*	-8	-11	-1
Brc1ccc(C2Nc3cccc4cccc(c34)N2)s1	4	33*	1	42*	34	-8	28*
CCCOc1ccc(C2C3=C(Nc4nc(N)[nH]c(=O)c42)c2ccccc2C3=O)cc1 (centres undefined)	-4	13	-6	23*	2	-14	19*
CCOC(=O)CCSc1cc(C)c2ccccc2n1	-5	1	3	-7	2	0	.
COc1ccc(N2CCN(S(=O)(=O)c3ccc4oc(=O)ccc4c3)CC2)cc1	-7	3	7	1	-1	2	.
COc1cccc(=O)c2c(C)n(-c3ccc(C(=O)O)cc3)c(C)c12	3	-17	2	18*	30	0	1
CCC1Oc2ccc(C)cc2N(CC(=O)N2CCOCC2)C1=O (centres undefined)	0	-7	7	8	1	1	.
O=C(COC(=O)c1ccc(Br)o1)Nc1ccc(N2CCOCC2)cc1	9	-3	3	.	.	5	.
CC(OC(=O)c1cc2c(ccc3ccccc32)oc1=O)c1nc2ccccc2s1 (centres undefined)	-1	9	-1	-8	-5	-1	.
O=c1c2c3c(sc2n(CCN2CCCCC2)c(=O)n1Cc1ccco1)CCCCC3	-1	0	4	21*	1	0	28*
O=c1c2c3c(sc2n(CCN2CCOCC2)c(=O)n1Cc1ccco1)CCCCC3	1	-1	6	20*	-3	-5	16
CCOc1ccccc1C(=O)Nc1ccc(-n2nncc2C(C)(C)C)cc1	3	1	2	1	3	2	.

From PubChem
